In PubChem BioAssay AID2796 (The Scripps Research Institute Molecular Screening Center, 2010) one finds activation data, which are given here for 27 compounds.

The structures appear in SMILES notation. Out of some 320,000 compounds screened, about 8,000 (2.5%) were called active. This is one part of a sample in which actives are shown more often than they occur. Cut-off read from the data, not from the text of the source: active = activation above about 47%; inactive = the rest.

For the experiment, the target named is Aryl hydrocarbon receptor (Homo sapiens) (UniProt P35869). Briefly: AHR activators, primary screen, cell-based, luminescence, luciferase reporter, human (AID 2796).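 Note: 0% = vehicle wells and 100% = reference agonist.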 The settings on record: AHR-responsive luciferase reporter cells, at 5 µM, stronger effect = higher value.
Aryl hydrocarbon receptor (Homo sapiens), sequence (P35869 whole entry, looked up): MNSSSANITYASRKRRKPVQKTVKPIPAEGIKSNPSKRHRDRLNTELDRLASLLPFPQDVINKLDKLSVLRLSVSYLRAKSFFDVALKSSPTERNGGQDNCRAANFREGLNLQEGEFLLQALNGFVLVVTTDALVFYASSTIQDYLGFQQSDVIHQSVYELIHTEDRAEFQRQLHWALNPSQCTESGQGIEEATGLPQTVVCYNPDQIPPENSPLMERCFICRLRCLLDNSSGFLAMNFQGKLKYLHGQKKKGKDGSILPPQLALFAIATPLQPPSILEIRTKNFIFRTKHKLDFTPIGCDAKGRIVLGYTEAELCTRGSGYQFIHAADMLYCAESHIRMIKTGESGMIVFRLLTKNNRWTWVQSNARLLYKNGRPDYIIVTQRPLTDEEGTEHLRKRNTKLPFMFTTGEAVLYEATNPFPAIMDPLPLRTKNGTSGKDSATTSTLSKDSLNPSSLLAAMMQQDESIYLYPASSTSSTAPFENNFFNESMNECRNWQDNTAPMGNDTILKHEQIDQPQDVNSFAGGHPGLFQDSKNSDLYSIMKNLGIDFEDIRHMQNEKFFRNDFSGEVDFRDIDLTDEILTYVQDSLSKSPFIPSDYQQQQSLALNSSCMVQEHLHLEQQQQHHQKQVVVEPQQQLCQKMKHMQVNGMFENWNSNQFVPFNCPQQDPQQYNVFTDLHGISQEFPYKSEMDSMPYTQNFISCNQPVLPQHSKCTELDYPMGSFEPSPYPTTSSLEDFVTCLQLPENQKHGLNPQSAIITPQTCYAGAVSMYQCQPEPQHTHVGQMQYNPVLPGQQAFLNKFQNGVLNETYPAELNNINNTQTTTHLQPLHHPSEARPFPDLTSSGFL
In the case of `COc1ccc(NC(=O)c2cc([N+](=O)[O-])ccc2NC(=O)CNC2CCCCC2C)c(OC)c1` (configuration not stated), the activation was 47.4% (active).

Regarding `C/C(=N\Nc1nc(Nc2ccccc2)nc(N2CCOCC2)n1)c1cccs1`, the activation is 56.8% (active).

Regarding `CCc1nn(-c2cc(Oc3cccc4ccccc34)nc(-c3ccccc3)n2)c(N)c1C#N`, the activation was 10.9% (inactive).

With `O=S(=O)(c1ccc(Br)cc1)c1nc(-c2ccccc2)oc1N1CCOCC1`, the activation was 3.81% (inactive).

With `COc1ccc(NC(=O)C(CC(C)C)NC(=O)C2CCC(C)CC2)cc1` (configuration not stated), the activation is 1.21% (inactive).

As to `C=CC1=C(C(=O)O)N2C(=O)[C@@H](NC(=O)/C(=N\OCC(=O)O)c3csc(N)n3)[C@H]2SC1`, the activation is -1.86% (inactive).

For the compound `Cc1ccc(S(=O)(=O)c2nc(NCCCn3ccnc3)sc2Cl)cc1`, the activation was 9.5% (inactive).

Consider `C/C(=N/NC(=O)c1ccc(Br)o1)c1ccc(C)o1`, for which the activation was 52.7% (active).

`CCOc1ccc(C2=CC(c3ccccc3)n3ncnc3N2)cc1` (configuration not stated): the activation was -3.83% (inactive).

In the case of `C=CCn1c(SCC(=O)Nc2ccc(NC(C)=O)cc2)nc2sc(C)c(C)c2c1=O`, the activation was 0.33% (inactive).

Regarding `COc1ccc(CN2CCCC(C(=O)N3CCCCC3)C2)cc1` (configuration not stated), the activation was -0.87% (inactive).

`Cc1ccc(Nc2nc(N3CCOCC3)nc(N3CCOCC3)n2)cc1Cl`: the activation was 12.7% (inactive).

`CCOC(=O)c1cccc(NC(=O)c2ccc(F)cc2F)c1`: the activation is 5.88% (inactive).

For the compound `COC(=O)C1=CO[C@@H](O[C@@H]2O[C@H](CO)[C@@H](O)[C@H](O)[C@H]2O)C2C1C[C@H](O)[C@@H]2C` (some centres not stated), the activation was 0.44% (inactive).

Regarding `Cc1nc(Cl)cc(N/N=C/c2ccccc2)n1`, the activation is 23.2% (inactive).

Regarding `O=[N+]([O-])c1ccc(N/N=C/c2ccccc2)cc1`, the activation is -1.64% (inactive).

Turning to `CCc1ccccc1NC(=O)/C(=C/c1ccccc1)c1ccccc1`, the activation was 0.15% (inactive).

Consider `CCCn1c(=N)n(CC(=O)c2ccc(Cl)c(Cl)c2)c2ccccc21`, for which the activation was 66.2% (active).

For `O=C(CCCN1C(=O)CSc2ncccc21)N1CCN(c2cccc(C(F)(F)F)c2)CC1`, the activation is 1.24% (inactive).

With `CCCCn1c(N)c(N(Cc2ccccc2OC)C(=O)COc2cc(C)ccc2Cl)c(=O)[nH]c1=O`, the activation is 4.71% (inactive).

For the compound `O=S(=O)(O)Oc1c[nH]c2ccccc12`, the activation was 66.7% (active).

For the compound `O=C(COC(=O)c1ccc[nH]c1=O)Nc1ccc2c(c1)OC(F)(F)O2`, the activation is 0.45% (inactive).

As for `O=C(Cc1c(F)cccc1Cl)Nc1ccc(-n2cnnn2)cc1`, the activation is 0.09% (inactive).

For `O=C(Nc1cccc(S(=O)(=O)NC2=NCCC2)c1)c1ccc(F)cc1F`, the activation is 1.17% (inactive).

`CCNC(=O)NC(=O)C(C)OC(=O)C1CCN(S(=O)(=O)c2ccccc2F)CC1` (configuration not stated): the activation was -0.8% (inactive).

On to `Cc1cc(O)c(C(=O)/C=C/c2c(F)c(F)c(F)c(F)c2F)c(=O)o1`, for which the activation is 99.4% (active).

On to `CC1CCc2c(c3ccccc3[nH]c2=O)O1` (configuration not stated), for which the activation is 45.7% (inactive).
